Where a name gives a salt, the structure may show the parent alone.
Tested on: hN + hpA co-culture (H1 iNGN2 human neurons + human primary astrocytes)
Assay: presynaptic density (SYNAPSIN1 puncta per MAP2 neurite area), Z-score vs DMSO controls; higher = more presynaptic puncta (synapse-promoting)
Conditions: 3 µM; 72 h
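Also: immunostained co-cultures imaged by high-content microscopy, Z-score per plate against mean and SD of 0.1% DMSO wells, compounds added on differentiation day 18, analysed day 21.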

SMILES | presynaptic density (Z-score)
C[C@H]1COC2=C1C(=O)C(=O)c1c2ccc2c1CCCC2(C)C | 0.405
COc1cc2ncnc(Nc3ccc(Cl)cc3F)c2cc1OC | -0.982
COc1ccc(-n2nc(C(N)=O)c3c2C(=O)N(c2ccc(N4CCCCC4=O)cc2)CC3)cc1 [Apixaban] | 0.0881
O=S(=O)(c1ccccc1)N(CC(F)(F)F)c1ccc(C(O)(C(F)(F)F)C(F)(F)F)cc1 | -0.732
COc1cc(CCc2cc(NC(=O)c3ccc(N4CC(C)NC(C)C4)cc3)n[nH]2)cc(OC)c1 (centres undefined) | -0.132
NC(=O)c1cnc(NC2CCCCC2N)nc1Nc1cccc(-n2nccn2)c1 (centres undefined) | -0.728
Oc1ccc2ccccc2c1SSc1c(O)ccc2ccccc12 [1-1-Dithiodi-2-naphthtol] | -0.787
COc1ccc2[nH]c([S@@+]([O-])Cc3ncc(C)c(OC)c3C)nc2c1 [Esomeprazole Sodium] | 0.0968
O=C(O)Cn1nnc(-c2cc(N3CCC(Oc4cc(F)ccc4Br)CC3)no2)n1 | -0.606
Cn1c(N2CCCCS2(=O)=O)nc(C(=O)NCc2ccc(F)cc2)c(O)c1=O | -1.68
Cc1ccc(S(=O)(=O)OCC(=O)Nc2ccc(C(=O)O)c(O)c2)cc1 | -0.554
C[C@@H](O[C@H]1OCCN(Cc2n[nH]c(=O)[nH]2)[C@H]1c1ccc(F)cc1)c1cc(C(F)(F)F)cc(C(F)(F)F)c1 [Aprepitant] | 0.895
CN(C)C(=O)[C@H](O)[C@H](Cc1ccccc1)NC(=O)c1cc2cc(Cl)ccc2[nH]1 | -0.264
CC(C)(C)c1cnc(CSc2cnc(NC(=O)C3CCNCC3)s2)o1 | -3.77
O=c1ncccn1[C@@H]1O[C@H](CO)[C@@H](O)[C@H]1O [Zebularine] | -0.579
Cc1nnc(C(C)C)n1C1C[C@H]2CC[C@@H](C1)N2CC[C@H](NC(=O)C1CCC(F)(F)CC1)c1ccccc1 (stereo in doubt) [Maraviroc] | -1.28
COc1cc2c(cc1O)CC[C@@H]1[C@@H]2CC[C@]2(C)[C@@H](O)CC[C@@H]12 [2-Methoxyestradiol (2-MeOE2)] | -0.808
CCc1c2c(nc3ccc(OC(=O)N4CCC(N5CCCCC5)CC4)cc13)-c1cc3c(c(=O)n1C2)COC(=O)C3(O)CC (centres undefined) [Irinotecan HCl Trihydrate_Selleck] | -0.772
CCOC(=O)[C@H](CCc1ccccc1)N[C@@H](C)C(=O)N1C(=O)N(C)C[C@H]1C(=O)O [Imidapril HCl] | -0.0695
Cc1nc2c(-c3cnc(N)nc3)nc(N3CCOCC3)nc2n1C(C)C | 1.07

SMILES | presynaptic density (Z-score)
Cc1c(Cc2ccc3ccccc3n2)c2cc(F)ccc2n1CC(=O)O | -1.02
OC(CNCC(O)C1CCc2cc(F)ccc2O1)C1CCc2cc(F)ccc2O1 (centres undefined) [Nebivolol] | -0.196
CCN(CC)CCCC(C)Nc1nc(C)cc(Nc2ccc3nc(C)cc(N)c3c2)n1 (centres undefined) | -0.607
CO[C@H]1C[C@@H]2CC[C@@H](C)[C@@](O)(O2)C(=O)C(=O)N2CCCC[C@H]2C(=O)O[C@H]([C@H](C)C[C@@H]2CC[C@@H](OCCO)[C@H](OC)C2)CC(=O)[C@H](C)/C=C(\C)[C@@H](O)[C@@H](OC)C(=O)[C@H](C)C[C@H](C)/C=C/C=C/C=C/1C [Everolimus (RAD001)] | -1.63
CC(C)(Cc1ccc2ccccc2c1)NC[C@@H](O)COc1cccc(Cl)c1C#N | -2.26
CN(C)CCc1c[nH]c2ccc(Cn3cncn3)cc12 | -0.227
Oc1cc(O)cc(/C=C/c2ccc(O)c(O)c2)c1 [Piceatannol] | -0.0151
N#CSc1cc(SC#N)c(N)nc1N | -0.815
COc1ccccc1N1CCN(CC(O)COc2cccc3ccccc23)CC1 (centres undefined) | -0.464
CCc1c2c(nc3ccc(OC(=O)N4CCC(N5CCCCC5)CC4)cc13)-c1cc3c(c(=O)n1C2)COC(=O)[C@]3(O)CC [Irinotecan] | -0.725
COc1ccc(-c2nc3cc(C4=NNC(=O)CC4C)ccc3[nH]2)cc1 (centres undefined) [Pimobendan] | -0.704
CCOc1ccc(Cc2cc([C@@H]3O[C@H](CO)[C@@H](O)[C@H](O)[C@H]3O)ccc2Cl)cc1 [Dapagliflozin] | 0.756
Cc1ccc(NC(=O)c2ccc(CN3CCN(C)CC3)cc2)cc1Nc1nccc(-c2cccnc2)n1 [Gleevec (Imatinib)] | -0.283
CS(=O)(=O)N1CCN(Cc2cc3nc(-c4cccc5[nH]ncc45)nc(N4CCOCC4)c3s2)CC1 [GDC 0941 bismesylate] | 1.26
Cc1noc(-c2ccc(CSCCC(=O)O)cc2)c1NC(=O)OC(C)c1ccccc1Cl (centres undefined) | 0.975
CCN(CC)C(=O)/C(C#N)=C/c1cc(O)c(O)c([N+](=O)[O-])c1 [Entacapone] | 0.44
C/C(=C\C(=O)Nc1ccccc1C(=O)O)c1ccc2ccccc2c1 | -1.34
c1ccc(CC2=NCCN2)cc1 [Tolazoline HCl] | -0.161
FC(F)(F)c1ccc(/C=C/c2nc(COc3ccc(CCCCn4ccnn4)cc3)co2)cc1 [Mubritinib (TAK 165)] | -3.36

Source: the supplement of paper PMC10121225
